# Article PMC13423814
# Target: HNRNPC (UniProt P07910)
# Details: DSSO, in cells
substance,measurement,value
"HNRNPR, O43390",cross-linked residues,K374 - K8
